{"source": "paper PMC11006913", "assay_in_all_cases": "PBM; 200 nM protein, PBS", "conditions_in_all_cases": "dsDNA, one strand shown", "key": {"[1]": {"target": "HOXD13 (Homo sapiens, UniProt P35453 263-343, T313R)", "sequence (P35453 263-343 T313R)": "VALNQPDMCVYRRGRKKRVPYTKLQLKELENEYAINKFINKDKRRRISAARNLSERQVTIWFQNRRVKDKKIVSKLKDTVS"}, "[2]": {"target": "HOXD13 (Homo sapiens, UniProt P35453 263-343)", "sequence (P35453 263-343)": "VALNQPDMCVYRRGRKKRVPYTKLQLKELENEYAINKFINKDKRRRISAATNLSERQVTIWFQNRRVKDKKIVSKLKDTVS"}, "[3]": {"target": "ALX3 (Homo sapiens, UniProt O95076 139-225)", "sequence (O95076 139-225)": "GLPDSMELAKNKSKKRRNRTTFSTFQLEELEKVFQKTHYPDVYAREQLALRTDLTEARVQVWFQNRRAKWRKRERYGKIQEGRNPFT"}, "[4]": {"target": "ALX3 (Homo sapiens, UniProt O95076 139-225, L168Q)", "sequence (O95076 139-225 L168Q)": "as the sequence (O95076 139-225) above, with L30Q counted along it"}, "[5]": {"target": "HOXD13 (Homo sapiens, UniProt P35453 263-343, T313A)", "sequence (P35453 263-343 T313A)": "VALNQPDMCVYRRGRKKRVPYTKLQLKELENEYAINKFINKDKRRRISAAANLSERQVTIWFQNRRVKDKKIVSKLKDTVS"}, "[6]": {"target": "ALX3 (Homo sapiens, UniProt O95076 139-225, L168V)", "sequence (O95076 139-225 L168V)": "as the sequence (O95076 139-225) above, with L30V counted along it"}, "[7]": {"target": "ALX3 (Homo sapiens, UniProt O95076 139-225, N203S)", "sequence (O95076 139-225 N203S)": "as the sequence (O95076 139-225) above, with N65S counted along it"}, "[8]": {"target": "ALX3 (Homo sapiens, UniProt O95076 139-225, N203Q)", "sequence (O95076 139-225 N203Q)": "as the sequence (O95076 139-225) above, with N65Q counted along it"}, "[9]": {"target": "HOXC9 (Homo sapiens, UniProt P31274 178-260, R222W)", "sequence (P31274 178-260 R222W)": "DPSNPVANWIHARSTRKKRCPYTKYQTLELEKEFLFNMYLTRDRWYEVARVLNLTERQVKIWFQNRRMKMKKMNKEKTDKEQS"}, "[10]": {"target": "T1, NKX2-6 (Homo sapiens, UniProt A6NCS4 118-204)", "T1 sequence": "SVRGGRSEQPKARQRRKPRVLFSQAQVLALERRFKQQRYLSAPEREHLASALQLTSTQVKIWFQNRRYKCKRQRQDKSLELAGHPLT"}, "[11]": {"target": "T2, NKX2-6 (Homo sapiens, UniProt A6NCS4 118-204, F151L)", "T2 sequence": "T1 sequence with F34L"}, "[12]": {"target": "PROP1 (Homo sapiens, UniProt O75360 56-141)", "sequence (O75360 56-141)": "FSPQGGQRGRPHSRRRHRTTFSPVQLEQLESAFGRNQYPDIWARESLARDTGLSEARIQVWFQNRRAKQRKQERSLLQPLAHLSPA"}}, "note": "Numbering of substitutions follows the chain as printed.", "data": [{"sequence": "ATTAAAAT", "values": [{"measurement": "binding signal", "setting": "[1]", "result": "10.6 upbm affinity estimate (log intensity, higher = more binding, comparable within an allelic series)"}, {"measurement": "binding signal", "setting": "[2]", "result": "11.4 upbm affinity estimate (log intensity, higher = more binding, comparable within an allelic series)"}, {"measurement": "binding signal", "setting": "[3]", "result": "11.2 upbm affinity estimate (log intensity, higher = more binding, comparable within an allelic series)"}, {"measurement": "binding signal", "setting": "[4]", "result": "9.54 upbm affinity estimate (log intensity, higher = more binding, comparable within an allelic series)"}, {"measurement": "binding signal", "setting": "[5]", "result": "11.4 upbm affinity estimate (log intensity, higher = more binding, comparable within an allelic series)"}, {"measurement": "binding signal", "setting": "[6]", "result": "9.23 upbm affinity estimate (log intensity, higher = more binding, comparable within an allelic series)"}, {"measurement": "binding signal", "setting": "[7]", "result": "8.6 upbm affinity estimate (log intensity, higher = more binding, comparable within an allelic series)"}]}, {"sequence": "TATTAAAA", "values": [{"measurement": "binding signal", "setting": "[8]", "result": "8.56 upbm affinity estimate (log intensity, higher = more binding, comparable within an allelic series)"}, {"measurement": "binding signal", "setting": "[1]", "result": "10.8 upbm affinity estimate (log intensity, higher = more binding, comparable within an allelic series)"}, {"measurement": "binding signal", "setting": "[2]", "result": "11.8 upbm affinity estimate (log intensity, higher = more binding, comparable within an allelic series)"}, {"measurement": "binding signal", "setting": "[5]", "result": "11.8 upbm affinity estimate (log intensity, higher = more binding, comparable within an allelic series)"}, {"measurement": "binding signal", "setting": "[9]", "result": "11.1 upbm affinity estimate (log intensity, higher = more binding, comparable within an allelic series)"}]}, {"sequence": "CCCGAGAG", "values": [{"measurement": "binding signal", "setting": "[8]", "result": "7.84 upbm affinity estimate (log intensity, higher = more binding, comparable within an allelic series)"}, {"measurement": "binding signal", "setting": "[3]", "result": "7.81 upbm affinity estimate (log intensity, higher = more binding, comparable within an allelic series)"}, {"measurement": "binding signal", "setting": "[4]", "result": "7.74 upbm affinity estimate (log intensity, higher = more binding, comparable within an allelic series)"}, {"measurement": "binding signal", "setting": "[6]", "result": "7.83 upbm affinity estimate (log intensity, higher = more binding, comparable within an allelic series)"}, {"measurement": "binding signal", "setting": "[7]", "result": "7.85 upbm affinity estimate (log intensity, higher = more binding, comparable within an allelic series)"}]}, {"sequence": "GGCAGTTA", "values": [{"measurement": "binding signal", "setting": "[8]", "result": "8.06 upbm affinity estimate (log intensity, higher = more binding, comparable within an allelic series)"}, {"measurement": "binding signal", "setting": "[3]", "result": "9.02 upbm affinity estimate (log intensity, higher = more binding, comparable within an allelic series)"}, {"measurement": "binding signal", "setting": "[4]", "result": "8.19 upbm affinity estimate (log intensity, higher = more binding, comparable within an allelic series)"}, {"measurement": "binding signal", "setting": "[6]", "result": "8.14 upbm affinity estimate (log intensity, higher = more binding, comparable within an allelic series)"}, {"measurement": "binding signal", "setting": "[7]", "result": "8.16 upbm affinity estimate (log intensity, higher = more binding, comparable within an allelic series)"}]}, {"sequence": "ACCAGCGG", "values": [{"measurement": "binding signal", "setting": "[8]", "result": "7.79 upbm affinity estimate (log intensity, higher = more binding, comparable within an allelic series)"}, {"measurement": "binding signal", "setting": "[3]", "result": "7.56 upbm affinity estimate (log intensity, higher = more binding, comparable within an allelic series)"}, {"measurement": "binding signal", "setting": "[4]", "result": "7.79 upbm affinity estimate (log intensity, higher = more binding, comparable within an allelic series)"}, {"measurement": "binding signal", "setting": "[6]", "result": "7.78 upbm affinity estimate (log intensity, higher = more binding, comparable within an allelic series)"}, {"measurement": "binding signal", "setting": "[7]", "result": "7.78 upbm affinity estimate (log intensity, higher = more binding, comparable within an allelic series)"}]}, {"sequence": "AATTGTCC", "values": [{"measurement": "binding signal", "setting": "[8]", "result": "8.15 upbm affinity estimate (log intensity, higher = more binding, comparable within an allelic series)"}, {"measurement": "binding signal", "setting": "[10]", "result": "11.4 upbm affinity estimate (log intensity, higher = more binding, comparable within an allelic series)"}, {"measurement": "binding signal", "setting": "[3]", "result": "10.1 upbm affinity estimate (log intensity, higher = more binding, comparable within an allelic series)"}, {"measurement": "binding signal", "setting": "[11]", "result": "9.84 upbm affinity estimate (log intensity, higher = more binding, comparable within an allelic series)"}, {"measurement": "binding signal", "setting": "[7]", "result": "8.23 upbm affinity estimate (log intensity, higher = more binding, comparable within an allelic series)"}]}, {"sequence": "ACCGGTTA", "values": [{"measurement": "binding signal", "setting": "[8]", "result": "8.13 upbm affinity estimate (log intensity, higher = more binding, comparable within an allelic series)"}, {"measurement": "binding signal", "setting": "[3]", "result": "9.46 upbm affinity estimate (log intensity, higher = more binding, comparable within an allelic series)"}, {"measurement": "binding signal", "setting": "[4]", "result": "8.24 upbm affinity estimate (log intensity, higher = more binding, comparable within an allelic series)"}, {"measurement": "binding signal", "setting": "[6]", "result": "8.11 upbm affinity estimate (log intensity, higher = more binding, comparable within an allelic series)"}, {"measurement": "binding signal", "setting": "[7]", "result": "8.2 upbm affinity estimate (log intensity, higher = more binding, comparable within an allelic series)"}]}, {"sequence": "ACCCGGGT", "values": [{"measurement": "binding signal", "setting": "[8]", "result": "7.83 upbm affinity estimate (log intensity, higher = more binding, comparable within an allelic series)"}, {"measurement": "binding signal", "setting": "[3]", "result": "8.06 upbm affinity estimate (log intensity, higher = more binding, comparable within an allelic series)"}, {"measurement": "binding signal", "setting": "[4]", "result": "8.02 upbm affinity estimate (log intensity, higher = more binding, comparable within an allelic series)"}, {"measurement": "binding signal", "setting": "[6]", "result": "7.92 upbm affinity estimate (log intensity, higher = more binding, comparable within an allelic series)"}, {"measurement": "binding signal", "setting": "[7]", "result": "7.9 upbm affinity estimate (log intensity, higher = more binding, comparable within an allelic series)"}]}, {"sequence": "CAGTTACG", "values": [{"measurement": "binding signal", "setting": "[8]", "result": "8 upbm affinity estimate (log intensity, higher = more binding, comparable within an allelic series)"}, {"measurement": "binding signal", "setting": "[3]", "result": "8.89 upbm affinity estimate (log intensity, higher = more binding, comparable within an allelic series)"}, {"measurement": "binding signal", "setting": "[4]", "result": "8.09 upbm affinity estimate (log intensity, higher = more binding, comparable within an allelic series)"}, {"measurement": "binding signal", "setting": "[6]", "result": "8.1 upbm affinity estimate (log intensity, higher = more binding, comparable within an allelic series)"}, {"measurement": "binding signal", "setting": "[7]", "result": "8.08 upbm affinity estimate (log intensity, higher = more binding, comparable within an allelic series)"}]}, {"sequence": "CTTAATTC", "values": [{"measurement": "binding signal", "setting": "[8]", "result": "8.32 upbm affinity estimate (log intensity, higher = more binding, comparable within an allelic series)"}, {"measurement": "binding signal", "setting": "[3]", "result": "11.7 upbm affinity estimate (log intensity, higher = more binding, comparable within an allelic series)"}, {"measurement": "binding signal", "setting": "[4]", "result": "9.59 upbm affinity estimate (log intensity, higher = more binding, comparable within an allelic series)"}, {"measurement": "binding signal", "setting": "[6]", "result": "9.14 upbm affinity estimate (log intensity, higher = more binding, comparable within an allelic series)"}, {"measurement": "binding signal", "setting": "[7]", "result": "8.4 upbm affinity estimate (log intensity, higher = more binding, comparable within an allelic series)"}]}, {"sequence": "CGAAATCA", "values": [{"measurement": "binding signal", "setting": "[8]", "result": "8.09 upbm affinity estimate (log intensity, higher = more binding, comparable within an allelic series)"}, {"measurement": "binding signal", "setting": "[3]", "result": "9.04 upbm affinity estimate (log intensity, higher = more binding, comparable within an allelic series)"}, {"measurement": "binding signal", "setting": "[12]", "result": "7.77 upbm affinity estimate (log intensity, higher = more binding, comparable within an allelic series)"}, {"measurement": "binding signal", "setting": "[7]", "result": "8.15 upbm affinity estimate (log intensity, higher = more binding, comparable within an allelic series)"}]}]}
